Hits are enriched below; roughly 3% of the tested compounds scored in any of these assays.
PAFAH2 inh – PAFAH2 (human) inhibition. recombinant PAFAH2, FP-rhodamine activity probe, fluorescence polarization. inhibition, % at 3.39 µM. Q99487. hit rate 0.99% among 340,000. AID 492956;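 active means inhibition above the mean over all tested compounds plus 3 SD, cut at about 30% in these data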;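 further: inhibitors block probe labeling of enzyme so polarization drops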
PAFAH1B2 inh – inhibitors of human PAFAH1B2. P68402. recombinant PAFAH1B2, FP-rhodamine activity probe, fluorescence polarization. inhibition, % at 3.39 µM. hit rate 1.2% among 340,000;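 active means inhibition above the mean of all tested compounds plus 3 SD, cut at about 24% in these data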
DAGLB inhibitor – blocks human DAGLB lipase activity; inhibition, % at 5.17 µM; HEK293T DAGLB membrane lysate, EnzChek fluorogenic substrate; hit rate 0.059% among 340,000; Q8NCG7; AID 504411; in the data active means inhibition above about 34%
Target sequence (Q8NCG7 whole entry, looked up): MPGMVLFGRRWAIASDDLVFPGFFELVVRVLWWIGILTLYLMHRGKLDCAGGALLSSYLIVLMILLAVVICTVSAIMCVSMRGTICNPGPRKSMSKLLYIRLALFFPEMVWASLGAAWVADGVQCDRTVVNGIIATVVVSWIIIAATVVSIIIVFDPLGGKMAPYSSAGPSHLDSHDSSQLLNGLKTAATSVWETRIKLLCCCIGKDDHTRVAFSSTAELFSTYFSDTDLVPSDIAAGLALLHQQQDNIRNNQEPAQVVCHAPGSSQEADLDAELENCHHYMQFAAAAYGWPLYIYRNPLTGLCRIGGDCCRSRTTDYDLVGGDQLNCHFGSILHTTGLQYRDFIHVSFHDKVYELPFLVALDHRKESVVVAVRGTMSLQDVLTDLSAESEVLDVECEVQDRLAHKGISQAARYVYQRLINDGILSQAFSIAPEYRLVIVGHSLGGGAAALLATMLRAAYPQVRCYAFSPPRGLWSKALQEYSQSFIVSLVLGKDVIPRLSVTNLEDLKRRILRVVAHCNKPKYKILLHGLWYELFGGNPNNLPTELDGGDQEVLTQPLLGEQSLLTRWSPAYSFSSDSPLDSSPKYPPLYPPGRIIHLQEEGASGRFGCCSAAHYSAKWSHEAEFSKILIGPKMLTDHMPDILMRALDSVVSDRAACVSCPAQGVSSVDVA
pPAFAH FP inh – pPAFAH (human) enzyme inhibition; recombinant pPAFAH, FP-rhodamine probe fluorescence polarization; AID 463082; inhibition, % at 3.39 µM; hit rate 1.5% among 330,000;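 active means inhibition above the mean inhibition across the screen plus 3 SD, cut at about 25% in these data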;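 further: inhibitors block binding of the rhodamine activity-based probe so polarization drops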
ATG4B inhibitor – ATG4B (human) cysteine protease inhibition; hit rate 0.51% among 340,000; inhibition, % at 8.33 µM; ATG4B cleavage of LC3-PLA2, NBD-HPC fluorescence, 1 h; in the data active means inhibition above about 40%
PAFAH1B3 inh – inhibitors of human PAFAH1B3; hit rate 0.28% among 340,000; recombinant PAFAH1B3, FP-rhodamine probe, fluorescence polarization; Q15102; inhibition, % at 3.39 µM;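 active means inhibition above the screen-wide average of all tested compounds plus 3 SD, cut at about 25% in these data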
ATG4B confirm – confirmation of human ATG4B inhibitors. shares compounds with ATG4B inhibitor. ATG4B protease fluorescent substrate cleavage assay. inhibition, % at 8.33 µM. hit rate 92% among 320; in the data active means inhibition above about 39%
PLA2 counter – inhibits human PLA2, flagging false ATG4B inhibitors. shares compounds with ATG4B inhibitor. purified PLA2, NBD-C6-HPC fluorescence, 45 min. inhibition, % at 8.33 µM. hit rate 66% among 1,600. AID 588402; in the data active means inhibition above about 50%
Numbers stand for hits; . = inactive; / = no result given.

SMILES	PAFAH2 inh	PAFAH1B2 inh	DAGLB inhibitor	pPAFAH FP inh	ATG4B inhibitor	PAFAH1B3 inh	PLA2 counter	others
CCC(CO)n1c(SCc2cc([N+](=O)[O-])cc3c2OCOC3)nc2ccccc2c1=O (stereo not drawn)	.	.	.	.	43.1	.	54.9
COc1ccc2[nH]c(C(=O)O)c(CCNC(C)=O)c2c1	.	.	.	.	.	.	/
Cc1cccc(C(=O)O/N=C2\CCCc3ccccc32)c1	.	.	.	.	45	.	.
CC(C)(C)c1ccc(OCCC(=O)Nc2cccc(S(=O)(=O)NC3=NCCCCC3)c2)cc1	.	.	.	/	.	.	/
Cc1cc(C)c2sc(N(CCCN(C)C)C(=O)c3ccc(S(=O)(=O)N(C)Cc4ccccc4)cc3)nc2c1	.	.	.	.	41.7	.	.
COc1cccc(C=Nc2ccc(N3CCOCC3)cc2)c1O	.	.	.	.	.	.	/
O=C(O)c1nn(CC(=O)N2CCN(c3ncc(C(F)(F)F)cc3Cl)CC2)c(=O)c2ccccc12	.	.	.	.	.	.	/
O=C1CCN(S(=O)(=O)c2ccccc2)CCN1CCOCc1ccc(C(F)(F)F)cc1	.	.	.	.	.	.	/
Cc1c(Cl)c([N+](=O)[O-])nn1Cc1ccc(C(=O)Nc2ccc(Cl)cn2)o1	.	.	.	.	46	.	.	ATG4B confirm=64
C=CCc1ccccc1OCC(=O)NNC(=S)NCc1ccccc1	.	.	.	.	69	.	69
O=C1NC(=S)S/C1=C\c1cc2ccccc2nc1N1CCCCC1	.	.	.	.	64.7	.	78.6
CCCn1c(CN2CCN(C(=O)OCC)CC2)nc2cc(NC(C)=O)ccc21	.	.	.	.	.	.	/
CC(=O)N1CC=C2C(C#N)=C(N)C(C#N)(C#N)[C@H](c3ccoc3)[C@H]2C1	.	.	.	.	.	.	/
COc1cc(NCc2ccccc2)c2ncn(C(C)C)c2c1	.	.	.	.	.	.	/
Fc1ccc(CNc2nc(-c3ccco3)cc(C(F)(F)F)n2)cc1	.	.	.	.	41	.	52
Cc1ccc(S(=O)(=O)N2CCC(C(=O)NCc3ccccc3Cl)CC2)cc1	.	.	.	.	46	.	.	ATG4B confirm=67
COc1ccc(CCNC(=O)COC(=O)/C=C/c2ccc3c(c2)OCO3)cc1OC	.	.	.	.	.	.	/
COCCn1c(-c2ccc(SC)cc2)nc2c1c(=O)[nH]c(=O)n2CC(C)C	.	.	.	.	.	.	/
CS(=O)(=O)Nc1ccc(C2=NN(C(=O)C3CCCCC3)C(c3cccs3)C2)cc1 (stereo not drawn)	.	.	.	.	77	.	81
CCN1CCSc2ccc(C(=O)NCc3ccccc3C)cc21	.	.	.	.	44	.	59
COc1cccc(C(=O)N(C)Cc2c(C)nn(C3CCS(=O)(=O)C3)c2C)c1 (stereo not drawn)	.	.	.	.	.	.	/
O=C(NCCC1CCCCN1S(=O)(=O)c1ccccc1)C(=O)NCc1ccccc1 (stereo not drawn)	.	.	.	.	.	.	/
Cc1sc(NC(=O)C2C3CCC(O3)C2C(=O)O)nc1-c1ccc(CC(C)C)cc1 (stereo not drawn)	.	.	.	.	56	.	69
CC(C)OC(=O)[C@H]1[C@H](c2ccc(Cl)cc2)[C@@](C#N)(C(N)=O)[C@@H]2C=CC(C(N)=O)=CN21	.	.	.	/	64	.	74
C[C@H]1CN([C@@H](C)CO)C(=O)c2cccc(NC(=O)c3cnccn3)c2O[C@@H]1CN(C)S(=O)(=O)c1ccc(F)cc1	.	.	.	.	.	.	/
SMILES	PAFAH2 inh	PAFAH1B2 inh	DAGLB inhibitor	pPAFAH FP inh	ATG4B inhibitor	PAFAH1B3 inh	PLA2 counter	others
COc1ccc(C2=CC3=C(Br)C(=O)C(C)(OC(=O)c4ccc(Cl)nc4)C(=O)C3=CO2)cc1 (stereo not drawn)	/	/	/	28.1	66.5	/	58.7
Cc1ccc(CSc2nnc(SCC(=O)N/N=C/C=C/c3ccco3)s2)cc1	.	.	.	.	.	.	/
Cc1ccc(NC(=O)CSc2nc(=O)n(CCCN3CCOCC3)c3c2CCCC3)c(C)c1	.	.	.	.	.	.	/
COc1ccc2[nH]c(C(=O)N/N=C/c3ccccc3OC)cc2c1	.	.	.	.	.	.	/
Cc1ccc(S(=O)(=O)Nc2ccccc2C=Nc2cccc(C)c2C)cc1	.	.	.	.	57	.	61
COc1ccc(/C=C2\SC(=S)N(CCCC(=O)NNC(=O)c3ccccc3O)C2=O)cc1	.	.	.	.	49	.	.
CCC(C)c1ccc(C(C)NC(=S)NCc2ccc(F)cc2)cc1 (stereo not drawn)	.	24	.	.	63	.	78
COc1ccc(Cl)cc1NC(=O)C1CCN(C(=O)Nc2ccccc2)CC1	.	.	.	.	.	.	/
Cc1ccccc1/C(N)=N/OC(=O)N1c2ccccc2Sc2ccccc21	.	.	.	.	54.1	.	60.4
CC(=O)N1CCN(c2ccc(NCc3ccc(F)cc3)cc2)CC1	.	.	.	.	.	.	/
O=C(NCCC1=CCCCC1)c1ccc(Br)o1	.	.	.	.	.	.	/
COc1ccc(C2CC(c3ccccc3)=NN2c2ccc(S(N)(=O)=O)cc2)cc1OC (stereo not drawn)	.	.	.	.	.	.	/
Cc1nc(SCc2c(F)cccc2Cl)n[nH]1	.	.	.	.	.	.	/
Nc1ccc2c(c1)C(=O)C(=O)c1ccccc1-2	62	25	.	.	78	76	.	ATG4B confirm=.
NC(=O)C1CCN(c2nc(-c3cc4ccccc4o3)cs2)CC1	.	.	.	.	45	.	.
CC(C)c1ccc(Nc2nc(NCc3ccco3)nc(N3CCOCC3)n2)cc1	.	.	.	.	41	.	57
CN(C)c1cccc(C(=O)N/N=C/c2ccsc2)c1	.	.	.	.	.	.	/
COc1ccc2nc(N3CCCCC3)c(/C=C3\SC(=S)NC3=O)cc2c1	.	.	.	.	77.2	.	.	ATG4B confirm=.
COc1cc(/C=N/NC(=O)c2ccc(Cn3cc([N+](=O)[O-])cn3)o2)cc(Br)c1O	.	.	.	.	.	.	/
COc1ccc(N(CC(=O)Nc2cccc(C)c2)S(=O)(=O)c2ccc(C)cc2)cc1OC	.	.	.	.	.	.	/
CCC(=O)n1nc(NCc2ccccc2OC)nc1NCc1ccccc1OC	.	.	.	.	41.0	.	.
Cc1ccccc1Nc1nc(N)nc(COC(=O)c2ccccc2)n1	.	.	.	.	.	.	/
Cc1sc(NC(=O)c2c(F)cccc2F)nc1-c1ccccc1	.	.	.	.	53	.	67
Cc1cccc(OCC(=O)Nc2ccccc2-c2ccccc2)c1	.	.	.	.	45	.	.	ATG4B confirm=64
Cc1ccccc1C(=O)NC(=S)Nc1ccc(S(=O)(=O)N(C)c2ccccc2)cc1	.	.	.	.	48	.	57
